The values below come from ChEMBL document CHEMBL3433997, “St. Jude Leishmania screening dataset” (2016).

What all share (assay type): functional
In assay [1] the target is Solute carrier family 2, facilitated glucose transporter member 1 (Homo sapiens) (UniProt P11166). As to the kind of experiment: ST_JUDE_LEISH: Cytotoxicity at 2uM final concentration against transgenic Leishmania Mexicana promastigotes LmGLUT1 that are glucose transport deficient and complemented with the human glucose transporter GLUT1. Activity is measured by DNA content using SYBR green in vitro.

Assay [2] deals with Hexose transporter 1 (Plasmodium falciparum) (UniProt O97467). As to the kind of experiment: ST_JUDE_LEISH: Cytotoxicity at 2uM final concentration against transgenic Leishmania Mexicana promastigotes LmPfHT that are glucose transport deficient and complemented with the Plasmodium falciparum hexose transporter. Activity is measured by DNA content using SYBR green in vitro.
For assay [3], the target named is Glucose transporter (Leishmania mexicana) (UniProt O61059). As to the kind of experiment: ST_JUDE_LEISH: Cytotoxicity at 2uM final concentration against transgenic Leishmania Mexicana promastigotes LmGT2 that are glucose transport deficient and complemented with the L. Mexicana glucose transporter 2. Activity is measured by DNA content using SYBR green in vitro.

SMILES strings stand for the structures.

Chain of Solute carrier family 2, facilitated glucose transporter member 1 (Homo sapiens) (P11166 whole entry): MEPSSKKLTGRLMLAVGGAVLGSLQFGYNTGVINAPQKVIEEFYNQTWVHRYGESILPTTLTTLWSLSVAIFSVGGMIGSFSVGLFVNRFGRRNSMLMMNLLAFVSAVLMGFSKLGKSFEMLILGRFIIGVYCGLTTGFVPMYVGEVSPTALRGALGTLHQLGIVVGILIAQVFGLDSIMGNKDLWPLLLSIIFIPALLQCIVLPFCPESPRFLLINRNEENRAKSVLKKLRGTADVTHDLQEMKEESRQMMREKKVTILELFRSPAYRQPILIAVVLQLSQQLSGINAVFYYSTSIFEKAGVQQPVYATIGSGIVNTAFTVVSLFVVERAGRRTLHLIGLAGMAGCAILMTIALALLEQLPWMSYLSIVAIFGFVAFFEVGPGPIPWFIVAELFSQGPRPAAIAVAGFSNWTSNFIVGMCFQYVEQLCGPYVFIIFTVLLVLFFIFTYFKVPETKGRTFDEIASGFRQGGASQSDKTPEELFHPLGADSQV

For `COc1ccc(-c2cc(C(=O)N[C@@H](CC3CCCCC3)C(=O)NC3CCCc4ccccc43)ccc2O)cc1` (some centres undefined), the inhibition was 0.11% in assay [1], -0.02% in assay [2] and 1.1% in assay [3].

For `O=C(NCCN1CCCCC1)N1CCCN(c2ncnc3cc(-c4ccccc4)sc23)CC1`, the inhibition in assay [1] is 2.21%; in assay [2] it was 1.64%; in assay [3], 2.05%.

With `CN1C(C)(C)CC(NC(=O)c2ccc(-c3nc4cc(Cl)c(Cl)cc4[nH]3)cc2)CC1(C)C`, the inhibition is 2.52% in assay [1], 2.2% in assay [2] and 2.38% in assay [3].

For `CCCC(=O)NC(NC(=S)Nc1ccc([N+](=O)[O-])cc1)C(Cl)(Cl)Cl` (centres undefined), the results for the inhibition in assay [1], in assay [2] and in assay [3] were -1.2%, -0.54% and -0.01%, respectively.

For `O=C(/C=C/c1ccccc1Cl)Nc1ccc(Br)c(OCCN2CCN(CCN3CCCC3)CC2)c1`, the inhibition in assay [1] was 4.13%; in assay [2] it was 3.71%; in assay [3], 4.6%.

Turning to `CC(=O)Nc1ccc(CN2CCCN(c3cc(NC(=O)c4cccc(C)c4)ccn3)CC2)cc1`, the figures for the inhibition in assay [1], in assay [2] and in assay [3] were 8.6%, 11.9% and 10.9%, respectively.

With `Nc1nc(N)c2c(n1)CCC(c1ccccc1)C2` (centres undefined), the results for the inhibition in assay [1], in assay [2] and in assay [3] were 2.39%, 1.07% and 1.39%, respectively.

For the compound `CCCn1cnc2cc(C(=O)Nc3ccc(-c4cccc(CN(C)C)c4)cc3)ccc2c1=O`, the inhibition in assay [1] was 55%; in assay [2], 3.03%; in assay [3], 5.21%.

For the compound `CCOC(=O)CCCCCNC[C@H](O)c1ccccc1`, the inhibition in assay [1] is -1.32%; in assay [2], -0.8%; in assay [3] it was -2.14%.

As to `Cn1cncc1C(=O)Nc1cccc(-c2ccc(-c3nc4cc(F)ccc4[nH]3)s2)c1`, the inhibition in assay [1] is 3.18%; in assay [2], 3.3%; in assay [3], -0.1%.

In the case of `Cc1ccc(OCC2CCN(c3ncc(C(=O)NC4CC4)cc3Cl)CC2)cc1`, the inhibition in assay [1] was -0.74%; in assay [2] it was -2.55%; in assay [3], 0.52%.

Take `O=C(CNc1ccncc1)c1c[nH]c2ccccc12`: the inhibition turned out to be 0.52% in assay [1], 2.3% in assay [2] and 0.74% in assay [3].

Regarding `CC(=O)c1c(Nc2c(C)cc(C)cc2C)oc(C)cc1=O`, the figures for the inhibition in assay [1], in assay [2] and in assay [3] were 3.7%, 5.4% and 3.1%, respectively.

For `CCSc1ccccc1COc1c(C)nc(N)nc1N`, the inhibition in assay [1] came out at 6.84%; in assay [2], 6.09%; in assay [3] it was 2.41%.

With `O=C(NCC1CCN(CCN2CCc3ccc4c(c3C2)OCO4)CC1)c1ccc(-c2ccc(C(F)(F)F)cc2)cc1`, the inhibition in assay [1] was 2.17%; in assay [2], 4.3%; in assay [3] it was 1.81%.

Turning to `Oc1ccc2[nH]cc(C3CCN(CCCCCCCCCN4CCC(c5c[nH]c6ccc(O)cc56)CC4)CC3)c2c1`, the inhibition was -1.57% in assay [1], -1.31% in assay [2] and -1.9% in assay [3].

Regarding `O=C(NCC1CCN(Cc2cccc(F)c2)C1)c1cc(-c2cccc(C(F)(F)F)c2)cs1` (centres undefined), the inhibition is -1.66% in assay [1], -2.49% in assay [2] and 2.59% in assay [3].

Turning to `COCCN(C)c1ccc(C(=O)Nc2ccccc2)cc1NS(=O)(=O)Cc1ccccc1`, the inhibition turned out to be 10.2% in assay [1], 8.35% in assay [2] and 3.54% in assay [3].
